Activity calls are given as the source filed them.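 The calls were made as follows: active = blocks over 70% of labeled estradiol binding at 10 µM, or over a set limit at 100 nM; inactive = the rest.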
What follows are compounds tested against Estrogen receptor beta (Homo sapiens) (UniProt Q92731) (assay: displacement of fluorescent estrogen from ERbeta – cell-based, Cos7 ERbeta-GFP, flow cytometry, primary screen (AID 1210;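 also: 0% = DMSO vehicle wells and 100% = complete loss of labeled estradiol signal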)). Settings: fluorescent estrogen binding, at 10 µM, active compounds read high.
Chain of Estrogen receptor beta (Homo sapiens) (Q92731 whole entry, looked up): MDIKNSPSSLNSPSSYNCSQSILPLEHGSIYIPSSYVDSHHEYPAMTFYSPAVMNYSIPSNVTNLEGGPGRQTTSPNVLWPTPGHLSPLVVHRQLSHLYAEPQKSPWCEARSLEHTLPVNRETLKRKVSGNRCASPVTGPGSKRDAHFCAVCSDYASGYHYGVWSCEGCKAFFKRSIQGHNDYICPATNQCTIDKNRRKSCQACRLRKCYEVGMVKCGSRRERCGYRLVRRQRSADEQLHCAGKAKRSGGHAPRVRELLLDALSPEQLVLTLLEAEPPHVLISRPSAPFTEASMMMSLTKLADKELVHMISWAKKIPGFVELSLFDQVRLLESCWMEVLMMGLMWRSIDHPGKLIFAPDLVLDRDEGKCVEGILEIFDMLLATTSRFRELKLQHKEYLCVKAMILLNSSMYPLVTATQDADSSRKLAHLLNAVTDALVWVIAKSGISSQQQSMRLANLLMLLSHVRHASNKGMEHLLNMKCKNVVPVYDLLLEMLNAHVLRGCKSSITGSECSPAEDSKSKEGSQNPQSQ
In the case of `CCOC(=O)CN1C(c2ccc(O)cc2)Nc2ccc(Br)cc2C1c1ccccc1` (stereo unspecified), the inhibition is reported as 48% (inactive). For `Nc1nc(N)c2sc3nc4c(cc3c2n1)CCC4`, the inhibition was 29% (inactive). In the case of `COc1ccc2c(c1)C1C=CCC1C(c1cc3c(cc1Br)OCO3)N2` (stereo unspecified), the inhibition is reported as 0% (inactive). In the case of `O=C(NNC(=O)c1ccc(SCC2CCCO2)c([N+](=O)[O-])c1)c1ccc(Cl)c([N+](=O)[O-])c1` (stereo unspecified), the inhibition is reported as 0% (inactive). For `O=C(COC(=O)c1ccccc1Oc1ccccc1)NCc1ccco1`, the inhibition was 16% (inactive). In the case of `COc1ccc(/C=N/NC(=O)c2nc(-c3ccccc3)cc(-c3ccccc3)n2)cc1O`, the inhibition is reported as 71% (active). In the case of `Nc1ccc(-c2nc3c(Cl)c(N)ccc3[nH]2)cc1`, the inhibition is reported as 66% (inactive). With `C/C=C(/C(=C/C)c1ccc(O)cc1)c1ccc(O)cc1` the inhibition was 55% (active). In the case of `COc1ccc(OC)c(NC(=O)CSc2nc3ccccc3c3nc4ccccc4n23)c1`, the inhibition is reported as 70% (inactive). For `COc1cc2c(cc1OC)C(Cc1ccc(O)cc1)N(C)CC2` (stereo unspecified), the inhibition was 56% (inactive). In the case of `O=C(Cc1cccs1)Nc1ccc(S(=O)(=O)Nc2ncccn2)cc1`, the inhibition is reported as 62% (inactive). In the case of `COc1ccc(Cc2nnc(NC(=O)Cc3cccs3)s2)cc1`, the inhibition is reported as 17% (inactive). With `O=C(Nc1cnn(C23CC4CC(CC(C4)C2)C3)c1)c1cnn2c(C(F)(F)F)cc(-c3ccco3)nc12` the inhibition was 26% (inactive). `COC(=O)c1cc(-c2c(C)oc3cc(O)ccc3c2=O)c(C)o1` was tested, and the inhibition was 12% (inactive). With `CCN1CCN(Cc2c(O)c(Cl)cc3c(C)cc(=O)oc23)CC1` the inhibition was 31% (inactive). In the case of `Cc1cc(-c2nnc3sc(-c4ccc(Cl)cc4Cl)nn23)n[nH]1`, the inhibition is reported as 32% (inactive).
